Reference: PubChem BioAssay AID1846 (The Scripps Research Institute Molecular Screening Center, 2009)
“And” between values parts separate entries of the source, which are not always exact repeats. Equal entries are not always repeated. In all, about 2,300 compounds went through this assay and about 1,500 (65%) were called active. Rule as the data show it: active = inhibition above about 18%; inactive = the rest. The set was probably picked from earlier hits. Only a sample is shown. Where a structure was tested more than once in an assay, its records may differ in their call.

molecular target: Heat shock protein HSP 90-alpha (Homo sapiens) (UniProt P07900); assay: HSP90 inhibitors, confirmation, cell lysate, luminescence (AID 1846); details: rabbit reticulocyte lysate, luciferase refolding luminescence, 3 h; at 5.9 µM; stronger effect = higher value;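 also: 0% = vehicle wells and 100% = reference inhibitor wells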

inhibition, inactive:
Cc1sc2nc(CSCC(=O)Nc3c(Cl)cccc3Cl)[nH]c(=O)c2c1C -4.2%
COC(=O)C1[C@H]2SC(C)(C)C(C(=O)OC)N2C(=O)N1Cc1nc2ccccc2s1 (stereo not given in full) -5.33%
C/C(=N\NC(=S)NC1CCCCC1)c1ccc(C)o1 3.2%
Cc1nn(CC(=O)Nc2ccc(F)cc2)c(=O)c2ccccc12 -9.73%
CCN(CCCNC(=O)c1ccc2c(c1)NC(=O)CN2C)c1cccc(C)c1 14.4%
CSCCC(C(=O)NC1=NCCS1)N1C(=O)c2ccccc2C1=O (stereo not given) -7.1%
CC(C)(C)OC(=O)c1c(N)n(CCCN2CCCC2=O)c2nc3ccccc3nc12 -5.73%
Oc1c(C=Nc2cccc3nsnc23)ccc2ccccc12 6.47%
COc1ccc(Cl)cc1NC(=O)Cn1nc(-c2ccc(C)cc2)n(C)c1=S -3.4%
CCc1nc(SCC(=O)Nc2ccccc2OC)n[nH]1 1.4%
CCN(CC)CCn1c(N)c(S(=O)(=O)c2ccccc2)c2nc3ccccc3nc21 -3.4%
COc1cc(CNC2CCCCC2)c(Br)cc1OC1CCCC1 5.53%
CCCCOCCCNC(=O)c1ccccc1OCC -3.83%
CCOC(=O)N1CCN(Cc2nc3c(c(=O)n(C)c(=O)n3C)n2Cc2ccccc2)CC1 -3.3%
Cc1ccc(-n2c(SCC(=O)Nc3ncc(Cl)cc3Cl)nc3ccccc32)cc1 14%
COc1cc(C(=O)NN(CCC#N)C2=NS(=O)(=O)c3ccccc32)cc(OC)c1OC -4.73%
Cc1ccc(Nc2nc(-c3ccc(O)cc3O)cs2)nc1 0.63%
CCCCNC(=O)Nc1c(C)cc(SC#N)cc1C 4.17%
CCOC(=O)CNC(=O)c1nn(-c2cccc(OC)c2)c(=O)c2ccccc12 -0.53%
Cc1ccc2nc(/C(C#N)=C\c3ccc(OC(=O)c4cccs4)cc3)[nH]c2c1 -11%
Cc1nnc(SCC(=O)N2c3ccccc3C(C)(c3ccc(Cl)cc3)CC2(C)C)s1 (stereo not given) 8.97%
COCc1cc(=O)[nH]c2cc(NC(=O)C(F)(F)F)c(C)cc12 -8.2%
COc1cc(NS(=O)(=O)c2ccc3ccccc3c2)c2ncccc2c1 10.9%
Nc1ccc(-c2nnc(-c3ccccc3)o2)cc1 4.47%
CCOC(=O)c1nc(C)n(-c2ccc(Cl)cc2Cl)n1 0.2%
Cc1ccc(C(=O)COC(=O)c2cccc(N3C(=O)c4c(C)nc5ccccc5c4C3=O)c2)cc1C 4.83%
CCCCC(=O)Nc1nc(C)c(-c2csc(Nc3ccc(Cl)cc3)n2)s1 7.3%
CC(OC(=O)c1ccc2noc(-c3ccccc3)c2c1)C(N)=O (stereo not given) 2.1%
CCCS(=O)(=O)N1CCCC(C(=O)NCCN2CCCCC2C)C1 (stereo not given) 1.9%
c1ccc(-c2ccc3c(c2)NC(C2Nc4cc(-c5ccccc5)ccc4O2)O3)cc1 (stereo not given) 8.8%
CCc1ccc(Nc2ncc3c(n2)CC(c2ccco2)CC3=O)cc1 (stereo not given) -4.8%
N#C/C=C\Oc1ccc(Cl)cc1N -1.37%
CCOc1c(Br)cc(/C=C2\C(=O)N(CCC#N)N=C2C)cc1OC -11.9%
O=C1CCC([N+](=O)[O-])C(c2ccccc2Br)N1 (stereo not given) -5.63%
Cc1cccc(CCNC(=O)Cn2ncc3c([nH]c4ccc(C)cc43)c2=O)c1 5.53%
Cc1ccc(Nc2nc(-c3sc(NC(=O)c4ccccc4)nc3C)cs2)cc1 15.7%
CC(C)CNC(=O)CC(NCC(C)C)C(=O)O (stereo not given) -4%
O=C(O)c1ccc(N=NN2CCOCC2)cc1 -8.5%
COC(=O)c1sc(NC(=O)c2csc3c2CCCC3)nc1C 12.5%

inhibition, 3.57% (inactive) and 48.8% (active):
O=C(Cn1c[n+](CC(=O)c2ccc([N+](=O)[O-])cc2)cn1)c1ccc([N+](=O)[O-])cc1

inhibition, active:
CCS(=O)(=O)c1cc([N+](=O)[O-])c(Sc2ccccc2N)s1 56%
O=C(Nc1ccccc1C(=O)O)c1ccc(N2C(=O)C3CC=CCC3C2=O)cc1 (stereo not given) 25.4%
Cc1ccc2nc(-c3ccc(Br)cc3)cn2c1 82%
COc1ccc(-c2nc(-c3ccccc3)no2)c(OC)c1 84.8%
Cc1cc(C(=O)COC(=O)C2CC2)c(C)n1-c1ccc(F)cc1 87.3%
Cc1cccc(NC(=O)/C=C/c2ccc3c(c2)OCO3)n1 40.6%
CC(C)c1nc2ccc(C(=O)O)cc2[nH]1 55.6%
O=C(Nc1ccc2c(c1)OCCO2)C1CCCN(c2ncccn2)C1 (stereo not given) 34.1%
O=C(Nc1ccccc1)c1ccc2c(c1)OCCCO2 49.6%
Cc1ccc(-c2cn3cc(C)ccc3n2)cc1 90.3%
O=[N+]([O-])/C=C/c1ccc2c(ccn2Cc2ccccc2)c1 68.7%
C=CCN1CCN(C(=O)CCCc2ccccc2)CC1 52.5%
COc1ccc(C(=O)/C=C/Nc2ccccn2)cc1 96.8%
Cc1nc2ccc(C(=O)O)cc2[nH]1 46.4%
CC(C)Nc1ccc(-n2nc3ccccc3[n+]2[O-])cc1 51.6%
Cc1cccc(C(=O)OC(C)CN2CCN(C)CC2)c1 (stereo not given) 19.1%
Clc1cccc(N=C2NN=C(c3ccc4c(c3)OCCO4)CS2)c1 41.5%
c1ccc(-c2noc(-c3cccs3)n2)nc1 43.7%
CCOc1ccc(N/C=C/C(=O)c2ccccc2)cc1 75.5%
O=C(Nc1cccnc1)c1noc2c1CCCCC2 48%
COc1ccc(CNC(=O)/C(C#N)=C/c2cccc(OC)c2OC)cc1 18.9%
CCCOc1ccc(C(=O)NCCc2ccccc2)cc1 49.2%
COc1ccc(Nc2ncnc3ccc(Br)cc23)c(OC)c1 54.7%
CCc1ccc2oc(-c3ccc(N)cc3)nc2c1 53.6%
COc1ccc(C(=O)Nc2ccccc2C(=O)N/N=C/c2ccc(O)c(OC)c2)cc1 98.7%
O=C(Cc1ccccc1)N1CCN(S(=O)(=O)c2ccc([N+](=O)[O-])cc2)CC1 53.5%
O=C(OC1CCOC1=O)c1ccc(-c2nc3ccccc3s2)s1 (stereo not given) 60.6%
COc1ccc(/C=C/c2noc(-c3ccccc3OC(C)=O)n2)cc1 45.2%
CN(c1ccc2nc3ccccc3c(=O)n2n1)C1CCCCC1 90.9%
O=C(Nc1nc2ccccc2s1)c1ccc2c(c1)OCO2 57.7%
Cn1c(-c2ccco2)nc2cc3ccccc3cc21 58.9%
COc1ccc(C(=O)Nc2ccccc2C(=O)N/N=C/c2ccccc2OC)cc1 74.7%
COc1ccc(-c2cn3ccc(C)cc3n2)cc1 83.5%
Cc1ccc(C(=O)O/N=C(\N)c2ccccn2)cc1Cl 29.5%
O=C(CN1C(=O)c2ccccc2S1(=O)=O)N1CCc2ccccc21 46.1%
O=C(CSC(=S)N1CCOCC1)c1ccccc1 57.6%
Cc1nc2cc(NC(=O)Nc3cccc(F)c3)ccc2n1C 40.5%
COc1cccc2c(C)c(C(=O)O)[nH]c12 56.9%
COC(=O)c1sc(NC(=O)c2ccc(OC)cc2OC)nc1C 67.3%
COc1ccc(-n2nnnc2-c2nc3ccccc3s2)cc1 51.8%
CCOc1ccc(-c2nnc(-c3ccco3)o2)cc1 60.3%
CCOc1ccc(C2NC(=S)NC3=C2CCc2ccccc23)cc1 (stereo not given) 28.4%
Cc1ccsc1C(=O)OCC(=O)c1cc(C)n(CC2CCCO2)c1C (stereo not given) 89.3%
CCOc1ccc(OCc2cccc(C(=O)N(CC)CC)c2)cc1 39.7%
c1c2c(cc3sc(N4CCCCC4)nc13)OCCO2 81.9%
COc1cc(SC)ccc1C(=O)Nc1nc(C)cs1 94%
Cc1nc(NC(=O)c2cccc(Cl)c2)sc1-c1csc(Nc2cccc(Cl)c2)n1 23.7%
Clc1ccc(-c2cc(-c3ccccn3)on2)c(Cl)c1 84.9%
COc1cccc(/C=C/c2ccc3ccccc3n2)c1OC(C)=O 72.3%
Clc1ccc2nc(CSc3ccccc3)cn2c1 57%
Cc1csc(SCC(=O)Nc2sccc2C#N)n1 42.4%
COc1ccc(/C=N/Nc2ccccc2C(=O)O)cc1 29.5%
Cc1ccc(C(=O)CSc2ccccc2C(=O)O)cc1 42.3%
CN(C)c1ccc(-n2cccc2/C=N/n2cnnc2)cc1 45.9%
Cc1cnc(NC(=O)c2ccccn2)s1 39.7%
CCOC(=O)C1=C(c2ccc(OC)cc2)C(=O)c2ccccc2C1=O 95.3%
CCCCCc1ccc(-c2ccc(C(=O)O)cc2)nc1 72.4%
O=c1oc(/C=C/c2ccccc2)nc2ccccc12 33%
CCOc1ccc(OCc2ccc(C(=O)N(C)c3ccccc3)o2)cc1 28.8%
CN(CCO)c1ccc(/C=N/Nc2nncc3ccccc23)cc1 91.8%
